Molecules are shown by their SMILES. Calls of active or inactive are those of the source. Unless noted, no rule for the calls is given here.

The values below come from PubChem BioAssay.

The test system of assay [1] is Wnt5a (protein binding on small-molecule microarray). Briefly: Wnt5a binders on small-molecule microarray, primary screen, biophysical, 635/667 nm fluorescence (AID 1142).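 Also: fluorescence read at 667 nm with signal to noise per printed feature.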 The settings on record: 635 nm fluorescence, higher = more signal.
Assay [2] can be described thus: cell viability in Huh7 cells, primary screen, cytotoxicity control for HCV replication inhibitor project, CellTiter-Glo luminescence, basal, 48 h (AID 1143).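 Also: Huh7 hepatoma cells carrying a hepatitis C replication reporter with no stimulus; test concentration not given here.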 The settings on record: Huh7 HCV replicon, higher = more signal, called active from +8 up or from −8 down. A general note: In ATP-based viability assays light output follows the ATP content of the culture.
The nature of assay [3]: P. aeruginosa biofilm formation inhibitors, primary screen, PAO1 strain, BacTiter-Glo luminescence, LB-PBS (AID 1144). The settings on record: 12 h, higher = more signal.
Assay [4] is described as follows: CREB reporter modulators without forskolin, primary screen, cell-based, PC12, CRE-LacZ reporter, unstimulated (AID 1145). The conditions noted are these: no forskolin, luminescence, 4.5 h, higher = more signal, called active from +8 up or from −8 down.
The nature of assay [5]: CREB reporter modulators under forskolin, primary screen, cell-based, PC12, CRE-LacZ reporter, forskolin-stimulated (AID 1146).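 Also: PC12 cells with 6xCRE LacZ reporter stimulated by forskolin 10 µM; beta-galactosidase reporter signal reflecting CREB driven transcription.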 The conditions noted are these: luminescence, 4.5 h, higher = more signal, called active from +8 up or from −8 down.
Assay [6] addresses Streptavidin (Streptomyces avidinii) (UniProt P22629). Description: streptavidin binders on small-molecule microarray, primary screen, artefact control for SMM compound annotation, biophysical, 635/667 nm fluorescence (AID 1147).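 Also: signal reflects streptavidin binding to arrayed compounds as a control protein.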 The settings on record: streptavidin binding, higher = more signal.
Assay [7] in a line: small-molecule binders of probe aInhba, primary screen, biochemical, small-molecule microarray, 635/667 nm fluorescence (AID 1148).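 Also: score merges 667nm spot fluorescence with signal-to-noise for antibody binding to printed compounds.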 The settings on record: higher = more signal.
For assay [8], the target named is Torsin-1A (Homo sapiens) (UniProt O14656). Description: torsin A binders from cell lysate, primary screen, small-molecule microarray, wild-type, 635/667 nm (AID 1149). The settings on record: COS7 hTOR1A-WT lysate, 635 nm fluorescence, higher = more signal.
Assay [9] has the same target. Description: small-molecule binders of mutant TOR1A in lysate, primary screen, cell lysate, small-molecule microarray, COS7 lysate, 635/667 nm fluorescence (AID 1150).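 Also: score pools 667 nm emission and signal to noise measuring lysate protein binding.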 The settings on record: COS7 hTOR1A mutant lysate, 635 nm fluorescence, higher = more signal.
The test system of assay [10] is Sonic hedgehog protein (Shh). Description: small-molecule binders of Shh protein, primary screen, biochemical, small-molecule microarray, 635/667 nm fluorescence (AID 1151).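 Also: Shh protein binding to compounds spotted on small-molecule microarray slides; score combines spot fluorescence intensity with signal-to-noise across triplicate slides.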 The settings on record: small-molecule microarray binding, 635 nm fluorescence; higher = more signal.
Assay [11] in a line: E. coli DRC41 culture turbidity changes, primary screen, E. coli filamentation inducer project, strain DRC41, OD650, 48 h (AID 1152).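 Also: E. coli MC1000 strain DRC41 lacking acrAB efflux pump and sulA.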 The settings on record: E. coli DRC41 (acrAB sulA), higher = more signal, called active from +8 up or from −8 down.
The nature of assay [12]: small-molecule binders of probe aLefty1, primary screen, biochemical, small-molecule microarray, 635/667 nm fluorescence (AID 1153).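 Also: score merges spot fluorescence with signal-to-noise ratio from the scanned slide images.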 The settings on record: higher = more signal.
The nature of assay [13]: PSAC antagonists in infected red cells, primary screen, cell-based, P. falciparum Indochina, OD700, 1 h (AID 1154). The conditions noted are these: P. falciparum Indochina infected RBC osmotic lysis, higher = more signal, called active from +8 up or from −8 down.
Assay [14] is described as follows: PSAC antagonists in infected red cells, primary screen, cell-based, P. falciparum Indochina, OD700, 2 h (AID 1155).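 Also: lysis reports solute entry through the parasite surface anion channel PSAC; channel blockers reduce lysis of infected cells.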 The conditions noted are these: P. falciparum Indochina infected erythrocytes, osmotic lysis OD700; higher = more signal, called active from +8 up or from −8 down.
The nature of assay [15]: osmotic lysis modulators in infected erythrocytes, primary screen, PSAC antagonist project, cell-based, P. falciparum Indochina, OD700, 3 h (AID 1156). The conditions noted are these: higher = more signal, called active from +8 up or from −8 down.
Assay [16] in a line: PSAC antagonists in infected red cells, primary screen, cell-based, P. falciparum Indochina, OD700, 18 h (AID 1157). The settings on record: P. falciparum Indochina infected erythrocytes, osmotic lysis OD700, 18 h; higher = more signal, called active from +8 up or from −8 down.
Assay [17] in a line: modulators of S6 phosphorylation in cells, primary screen, cell-based, A549, cytoblot, luminescence, serum-stimulated (AID 1158).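 Also: serum-stimulated A549 lung adenocarcinoma cells; signal is phosphorylated S6 detected by cytoblot immunostaining with HRP secondary.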 The conditions noted are these: A549 phospho-S6 cytoblot, 5 h, higher = more signal.
For assay [18], the target named is NADPH oxidase 2 (Homo sapiens) (UniProt P04839). Briefly: NOX2-dependent H2O2 signal modulators, primary screen, NOX inhibitor project, cell-based, HEK293-NOX2, PMA-stimulated, Amplex Red fluorescence (AID 1159). Also: test concentration not given here. The conditions noted are these: 45 min, higher = more signal, called active from +8 up or from −8 down.
Assay [19] concerns the target NADPH oxidase 4 (Homo sapiens) (UniProt Q9NPH5). Briefly: NOX4-dependent H2O2 signal modulators, primary screen, NOX inhibitor project, cell-based, HEK293-NOX4, tetracycline-induced, Amplex Red fluorescence (AID 1160). The settings on record: 45 min, higher = more signal, called active from +8 up or from −8 down.
Assay [20] concerns the target NADPH oxidase 5 (Homo sapiens) (UniProt Q96PH1). Briefly: NOX5-dependent H2O2 signal modulators, primary screen, NOX inhibitor project, cell-based, HEK293-NOX5, Amplex Red fluorescence (AID 1161). The conditions noted are these: HEK293-NOX5, ionomycin, 45 min, higher = more signal.

Chain of Streptavidin (Streptomyces avidinii) (P22629 whole entry, looked up): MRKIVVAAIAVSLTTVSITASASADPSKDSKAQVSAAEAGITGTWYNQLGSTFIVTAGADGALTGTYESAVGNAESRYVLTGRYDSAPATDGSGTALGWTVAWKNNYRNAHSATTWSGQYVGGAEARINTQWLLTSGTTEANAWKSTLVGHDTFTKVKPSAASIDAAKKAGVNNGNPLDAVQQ
Chain of Torsin-1A (Homo sapiens) (O14656 whole entry, looked up): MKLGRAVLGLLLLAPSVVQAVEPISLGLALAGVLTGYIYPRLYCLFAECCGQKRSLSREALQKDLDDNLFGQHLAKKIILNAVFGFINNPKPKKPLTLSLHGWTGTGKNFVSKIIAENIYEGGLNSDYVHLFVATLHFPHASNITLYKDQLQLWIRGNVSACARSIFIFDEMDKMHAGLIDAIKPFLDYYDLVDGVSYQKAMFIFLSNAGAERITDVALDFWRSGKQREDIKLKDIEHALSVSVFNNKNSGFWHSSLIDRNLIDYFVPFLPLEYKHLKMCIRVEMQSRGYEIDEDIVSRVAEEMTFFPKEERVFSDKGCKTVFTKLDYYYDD
Chain of NADPH oxidase 2 (Homo sapiens) (P04839 whole entry, looked up): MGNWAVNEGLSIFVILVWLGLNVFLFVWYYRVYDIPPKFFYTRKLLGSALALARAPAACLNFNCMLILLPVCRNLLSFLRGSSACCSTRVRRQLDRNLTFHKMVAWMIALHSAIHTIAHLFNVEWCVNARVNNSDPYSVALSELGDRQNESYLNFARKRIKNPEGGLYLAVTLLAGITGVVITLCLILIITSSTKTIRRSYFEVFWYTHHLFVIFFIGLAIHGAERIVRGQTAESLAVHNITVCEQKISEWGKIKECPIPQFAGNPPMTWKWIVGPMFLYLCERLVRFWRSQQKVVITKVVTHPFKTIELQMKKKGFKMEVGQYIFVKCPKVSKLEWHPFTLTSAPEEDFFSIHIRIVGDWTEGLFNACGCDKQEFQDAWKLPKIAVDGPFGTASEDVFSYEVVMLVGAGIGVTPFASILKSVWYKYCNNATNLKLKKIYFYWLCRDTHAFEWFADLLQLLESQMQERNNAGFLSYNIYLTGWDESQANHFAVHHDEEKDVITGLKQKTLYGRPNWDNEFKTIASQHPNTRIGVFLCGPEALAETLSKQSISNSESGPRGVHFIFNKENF
Chain of NADPH oxidase 4 (Homo sapiens) (Q9NPH5 whole entry, looked up): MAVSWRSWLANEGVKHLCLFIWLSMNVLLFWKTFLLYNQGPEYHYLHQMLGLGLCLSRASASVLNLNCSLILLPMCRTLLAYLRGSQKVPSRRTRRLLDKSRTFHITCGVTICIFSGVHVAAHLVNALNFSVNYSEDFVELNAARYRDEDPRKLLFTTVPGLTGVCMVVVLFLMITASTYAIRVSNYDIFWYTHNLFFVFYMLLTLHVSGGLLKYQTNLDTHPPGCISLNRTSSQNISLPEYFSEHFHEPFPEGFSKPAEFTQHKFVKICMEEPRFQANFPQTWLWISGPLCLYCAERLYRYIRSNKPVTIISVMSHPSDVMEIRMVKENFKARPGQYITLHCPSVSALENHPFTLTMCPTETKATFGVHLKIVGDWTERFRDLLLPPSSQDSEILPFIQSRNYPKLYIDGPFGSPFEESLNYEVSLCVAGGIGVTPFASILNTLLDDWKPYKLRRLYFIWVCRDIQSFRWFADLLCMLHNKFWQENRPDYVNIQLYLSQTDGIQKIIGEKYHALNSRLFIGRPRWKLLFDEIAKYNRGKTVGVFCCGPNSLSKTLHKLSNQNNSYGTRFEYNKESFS
Chain of NADPH oxidase 5 (Homo sapiens) (Q96PH1 whole entry, looked up): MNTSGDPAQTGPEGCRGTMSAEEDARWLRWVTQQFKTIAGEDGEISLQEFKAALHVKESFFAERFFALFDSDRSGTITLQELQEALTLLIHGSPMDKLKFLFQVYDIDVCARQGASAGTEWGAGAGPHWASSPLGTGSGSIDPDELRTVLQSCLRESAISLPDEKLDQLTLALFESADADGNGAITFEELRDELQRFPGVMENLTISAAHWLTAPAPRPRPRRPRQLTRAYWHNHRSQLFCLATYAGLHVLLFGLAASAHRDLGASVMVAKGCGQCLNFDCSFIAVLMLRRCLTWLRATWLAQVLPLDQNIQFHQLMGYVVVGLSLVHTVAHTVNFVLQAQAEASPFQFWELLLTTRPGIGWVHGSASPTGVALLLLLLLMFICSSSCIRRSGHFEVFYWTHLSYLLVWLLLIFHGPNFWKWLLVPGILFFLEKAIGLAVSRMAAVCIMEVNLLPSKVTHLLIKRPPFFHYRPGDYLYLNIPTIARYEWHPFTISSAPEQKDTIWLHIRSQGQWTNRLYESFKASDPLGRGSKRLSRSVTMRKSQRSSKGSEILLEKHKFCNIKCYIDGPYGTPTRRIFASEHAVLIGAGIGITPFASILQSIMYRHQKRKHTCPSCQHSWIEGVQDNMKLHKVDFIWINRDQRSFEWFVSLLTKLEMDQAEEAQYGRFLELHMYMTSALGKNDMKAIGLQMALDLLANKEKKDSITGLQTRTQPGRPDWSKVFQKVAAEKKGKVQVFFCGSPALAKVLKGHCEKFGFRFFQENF

Turning to `COc1ccc(C(=O)Nc2ccc(CN3C(=O)[C@]4(O[C@H](CC(=O)N(CCO)Cc5ccccc5)[C@@H]([Si](C)(C)c5ccc(OC)cc5)[C@@H]4C)c4ccccc43)cc2)cc1`, the composite z-score in assay [1] is 0.334; in assay [6], -0.138; in assay [7] it was -0.128; with Torsin-1A (Homo sapiens) [8], 0.689; with Torsin-1A (Homo sapiens) [9] it was -0.0595; in assay [10], 1.94. For the same molecule, the composite z-score in assay [12] was -0.142. The z-score in [2] is -4.06 (inactive); in assay [3], 0.52 (inactive); in assay [4], 0.339 (inactive); in [5] it was -0.221 (inactive); in [11], 0.863 (inactive); in assay [13], 4.94 (inactive). For the same molecule, the z-score in assay [14] was 1.89 (inactive); in assay [15], 0.439 (inactive); in [16], 1.02 (inactive); in assay [17], 0.383; in assay [18], 0.658 (inactive); in assay [19], 0.801 (inactive). Moreover, the z-score in assay [20] amounted to 3.23.
`COc1ccc([Si](C)(C)[C@H]2[C@H](CC(=O)N(CCO)Cc3ccccc3)O[C@@]3(C(=O)N(c4ccccc4)c4ccccc43)[C@@H]2C)cc1`: the composite z-score in assay [1] is 0.318; in assay [6], 0.862; in assay [7], -0.0986; with Torsin-1A (Homo sapiens) [8], 0.0895; in the assay with Torsin-1A (Homo sapiens) [9] it was -0.364; in assay [10] it was 1.2. This molecule registered a composite z-score in assay [12] of -0.0603. Besides, the z-score in [2] is -7.96 (inactive); in [3] it was -0.164 (inactive); in assay [4] it was 16.4 (active); in [5] it was -3.89 (inactive); in [11], -0.79 (inactive); in assay [13] it was 26.5 (active). The z-score in assay [14] is 12.9 (active); in assay [15] it was 0.495 (inactive); in [16], 2.04 (inactive); in assay [17], 0.297; in [18], -0.0743 (inactive); in assay [19] it was 0.689 (inactive). This molecule registered a z-score in assay [20] of -1.65.
On to `COC(=O)C1=CC(c2ccc(CO)cc2)=CC(C2CC2)N(Cc2cc3c(cc2Br)OCO3)C=C1C(=O)OC` (stereo not given), for which the composite z-score in assay [1] is 0.92; in [6] it was 1.52; in assay [7], 0.225; in the assay with Torsin-1A (Homo sapiens) [8], 0.312; in the assay with Torsin-1A (Homo sapiens) [9], 0.832; in [10] it was 1.21. The composite z-score in assay [12] was 0.3. Moreover, the z-score in assay [2] is -3.35 (inactive); in assay [3], 0.754 (inactive); in assay [4], -0.904 (inactive); in assay [5], -0.5 (inactive); in [11] it was -0.938 (inactive); in assay [13] it was 10.6 (active). Further, the z-score in assay [14] was 0.856 (inactive); in assay [15], 0.954 (inactive); in [16], 0.572 (inactive); in assay [17], -0.625; in assay [18], -0.853 (inactive); in assay [19], -0.385 (inactive). In addition, the z-score in assay [20] is 0.857.
Take `C=CCC(OC(C)=O)[C@@H]1[C@@H](N(Cc2cccc3ccccc23)C(=O)c2ccc(C)cc2)c2cc(OCCCO)ccc2N1C(=O)Cc1ccc2ccccc2c1` (stereo not given in full): the composite z-score is 0.245 in assay [1]; 0.652 in [6]; -0.101 in [7]; 0.125 in the assay with Torsin-1A (Homo sapiens) [8]; -0.564 with Torsin-1A (Homo sapiens) [9]; -0.0314 in assay [10]. In assay [12], this molecule showed a composite z-score of 0.167. The z-score in assay [2] was -0.72 (inactive); in assay [3], -0.234 (inactive); in assay [4], 1.46 (inactive); in assay [5], -0.0127 (inactive); in [11], 2.62 (inactive); in assay [13], 0.483 (inactive). The z-score in [14] was -0.407 (inactive); in [15], -0.419 (inactive); in assay [16] it was -1.2 (inactive); in assay [17], 2.14; in assay [18], -2.56 (inactive); in assay [19] it was 1.08 (inactive). Also, in assay [20], the z-score was found to be 2.41.
As to `C=C(C(=O)CC[C@H](OC(=O)c1ccccc1-c1ccccc1C(=O)O)c1ccc(OCCO)cc1)C(C)C`, the composite z-score in [1] was 0.686; in assay [6], -0.0151; in assay [7], 0.0497; with Torsin-1A (Homo sapiens) [8], 1.87; with Torsin-1A (Homo sapiens) [9], 1.5; in assay [10] it was 0.7. For the same molecule, the composite z-score in [12] came out at 0.235. In addition, the z-score was -0.723 (inactive) in [2]; -1.22 (inactive) in assay [3]; 0.611 (inactive) in assay [4]; 1.09 (inactive) in [5]; -0.0716 (inactive) in [11]; 11.6 (active) in assay [13]. Besides, the z-score in assay [14] is 1.77 (inactive); in [15], 2.09 (inactive); in assay [16] it was 0.92 (inactive); in assay [17] it was -0.154; in [18] it was 0.357 (inactive); in assay [19] it was -0.446 (inactive). Also, in assay [20], the z-score was -2.12.
In the case of `COc1cccc(C)c1NC(=O)O[C@H]1[C@H](OC(=O)Nc2ccccc2)[C@@H](OC(=O)Nc2ccccc2)[C@@H](OC)O[C@@H]1CO`, the composite z-score turned out to be 0.486 in assay [1]; 0.163 in assay [6]; 0.0227 in assay [7]; 2.57 in the assay with Torsin-1A (Homo sapiens) [8]; 0.958 with Torsin-1A (Homo sapiens) [9]; 0.958 in [10]. The same molecule displayed a composite z-score in assay [12] of 0.26. The z-score is -4.16 (inactive) in assay [2]; -1.16 (inactive) in assay [3]; 1.61 (inactive) in assay [4]; -2.37 (inactive) in assay [5]; -0.818 (inactive) in [11]; 3.02 (inactive) in assay [13]. Further, the z-score in assay [14] is 0.121 (inactive); in [15], 0.376 (inactive); in assay [16], 0.421 (inactive); in [17] it was 0.249; in assay [18] it was -7.01 (inactive); in assay [19] it was -1.26 (inactive). In addition, the z-score in [20] was -2.29.
`C=CCNC(=O)[C@H]1[C@@H]2C(=O)O[C@@H](c3ccccc3)[C@@H](c3ccccc3)N2[C@@H](c2ccc(O)cc2)[C@]12C(=O)Nc1ccc(C#CCC(C(=O)OC)C(=O)OC)cc12`: the composite z-score in assay [1] is -0.223; in [6], -0.419; in assay [7] it was -0.0762; with Torsin-1A (Homo sapiens) [8], 0.685; with Torsin-1A (Homo sapiens) [9], 0.449; in assay [10] it was 0.414. In addition, the composite z-score in assay [12] was -0.188. Also, the z-score in assay [2] was 0.15 (inactive); in [3], 0.278 (inactive); in [4] it was -0.471 (inactive); in assay [5] it was 0.0988 (inactive); in assay [11] it was 0.824 (inactive); in assay [13], 8.47 (active). Further, the z-score in assay [14] was 1.51 (inactive); in assay [15], 0.416 (inactive); in assay [16], 0.432 (inactive); in [17], 0.0591; in [18], 1.82 (inactive); in assay [19], 0.194 (inactive). For the same molecule, in [20], the z-score stood at 1.93.
